Data taken from ChEMBL document CHEMBL3988442, “University of Dundee, Small-Polar-MMV Screening Library” (2021).

Columns and labels:
[1] = target: T1, Aspartate--tRNA(Asp/Asn) ligase (Mycobacterium tuberculosis (strain ATCC 25618 / H37Rv)) (UniProt P9WFW3); assay: Assay for Asp RNA synthetase-1 from Mycobacterium tuberculosis; type: functional; parameters: scale not given: direction of the effect not stated beside the values; conditions: 30 µM; further: in the data most compounds retested in dose-response had high values
T1 sequence (whole entry): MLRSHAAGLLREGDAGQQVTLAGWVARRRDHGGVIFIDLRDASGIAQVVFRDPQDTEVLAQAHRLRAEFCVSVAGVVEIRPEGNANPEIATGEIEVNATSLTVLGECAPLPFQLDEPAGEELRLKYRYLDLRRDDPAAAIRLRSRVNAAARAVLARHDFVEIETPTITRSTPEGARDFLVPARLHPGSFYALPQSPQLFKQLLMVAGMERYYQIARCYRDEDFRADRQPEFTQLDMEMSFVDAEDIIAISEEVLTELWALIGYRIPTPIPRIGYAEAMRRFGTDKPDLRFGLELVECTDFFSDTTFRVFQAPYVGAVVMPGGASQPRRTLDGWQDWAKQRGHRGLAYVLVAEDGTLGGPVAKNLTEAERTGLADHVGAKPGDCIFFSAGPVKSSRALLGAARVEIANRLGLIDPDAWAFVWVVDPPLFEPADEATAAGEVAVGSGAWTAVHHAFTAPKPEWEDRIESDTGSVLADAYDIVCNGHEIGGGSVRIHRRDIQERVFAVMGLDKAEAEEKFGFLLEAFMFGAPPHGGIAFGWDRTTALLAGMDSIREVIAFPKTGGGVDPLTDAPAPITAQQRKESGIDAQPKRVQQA

[2] = target: Shiga toxin 2 (Escherichia coli O157:H7) (UniProt P09385+P09386); assay: E. coli 0.157:H7 Shiga Toxin SOP - stx2 screening assay; type: functional; parameters: scale not given: direction of the effect not stated beside the values; conditions: 30 µM

Structure (SMILES)	Percent Effect [1] [%]	Percent Effect [2] [%]
COCCc1noc(CN2CCCC2c2c(C)nn(C)c2C)n1 (configuration not stated)	-7.13	10.3
COc1cc(CNCc2ccc(NC(=O)NC(C)C)cc2)cc(OC)c1	1.67	-65.1
CCc1nc2n(n1)CC(NCC(=O)Nc1cc(C)on1)CC2 (configuration not stated)	-3.4	3.33
CCc1c(C(=O)N2CCN(CC(N)=O)CC2)cnn1C(C)(C)C	-2.87	2.77
O=C(CCc1cc2n(n1)CCCN(C(=O)c1cccnc1)C2)NC1CC1	-2.01	-9.98
Cc1nc(CN2CCCC(N(C)Cc3c(C)noc3C)C2)no1 (configuration not stated)	-5.45	18.6
O=C(Cn1cccnc1=O)NC(Cc1cccs1)c1ccccn1 (configuration not stated)	-0.372	-0.987
COCCc1noc(CN(C)C(=O)c2cccc(N3CCCC3=O)c2)n1	3.06	3.89
O=C(c1ccc[nH]1)N1CCCC(c2cc(C(F)(F)F)[nH]n2)C1 (configuration not stated)	3.68	36.4
NC(=O)CN1CCCN(C(=O)c2ccn(-c3cccc(F)c3)n2)CC1	5.51	-6.78
Cc1c(C(=O)NCC(C)C)nnn1-c1cccc2c1CCN(C)C2	0.928	-7.34
O=C(c1ccnnc1)N1CCC2(CC1)CC(N1CCOCC1)C2	2.89	-0.921
Cc1nc(C)c(C(=O)NCCNC(=O)c2ccc(F)cc2F)s1	-2.04	-16
COc1cc(CN(C)C(=O)Cc2c(C)nn(C)c2C)ccc1OC(F)F	-2.09	-4.8
COc1ccc2c(ccn2CCC(=O)O)c1	-2.82	-49
Cc1ccc(S(=O)(=O)NC(=O)c2cccc(OCC(N)=O)c2)s1	2.86	-20.2
COCC(C)NC(=O)c1cc(Br)c2c(c1)OCCO2 (configuration not stated)	-9.24	-10.8
CCc1noc(C2CCCCN2C(=O)c2ccn(C3CCCC3)n2)n1 (configuration not stated)	-5.11	-5.88
Clc1snnc1CN1CCCCC1Cn1cncn1 (configuration not stated)	-1.89	-12
CS(=O)(=O)NCc1cn2c(n1)CN(C(=O)c1ccc[nH]1)CC2	1.81	-6.4
Cc1ncc(CNC(=O)CCOc2ccccc2)c(C2CCCN2C)n1 (configuration not stated)	5.05	-10.2
CC(NC(=O)NCCCn1cccn1)c1ccc2c(c1)NC(=O)CO2 (configuration not stated)	-5.91	-20.8
Cc1csc(C2CCCCN2C(=O)CN(C)Cc2ccccc2)n1 (configuration not stated)	-3.92	8.13
COCCN1CC(C(=O)NCc2ccnc(-n3cccn3)c2)CC1=O (configuration not stated)	-0.544	-36.8
O=C(NCc1cc(O)ncn1)C1CCOc2ccccc2C1 (configuration not stated)	-6.23	16
CCOCCN1CCN(Cc2nc(C3CC3)no2)CC1CC (configuration not stated)	-4.28	9.42

Structure (SMILES)	Percent Effect [1] [%]	Percent Effect [2] [%]
COCCN1CCC(CNC(=O)c2cc(C)cc(C)c2)C1 (configuration not stated)	-2.92	-3.77
c1ccc(-c2nc(CN3CCCC(Cn4cncn4)C3)co2)cc1 (configuration not stated)	0.247	-67.5
COCCNC(=O)c1cc(S(=O)(=O)N2CCCCC2)cs1	0.21	-0.342
CCOc1ccc(S(=O)(=O)NCc2cccnc2N(C)C)cc1	1.46	-16.7
c1cnnc(N2CCCC2CNCc2nc3ccccc3o2)c1 (configuration not stated)	7.18	-25.7
Cc1ccsc1C(=O)N1Cc2ccccc2C2(CCN(C)CC2)C1	5.26	5.47
O=S(=O)(c1cccs1)N1CCCn2nnc(CN3CCCCC3)c2C1	5.59	-16.9
Cn1cc(CC2CCN(C(=O)NCc3cn4ccsc4n3)C2)cn1 (configuration not stated)	-4.64	-8.11
Cc1ccc(-c2cc(CN3CCOC(Cn4cncn4)C3)on2)cc1 (configuration not stated)	1.83	-14
COc1ccc(COCC(O)CNC(=O)c2cc(C)cc(C)c2)cc1 (configuration not stated)	-0.859	-16.6
Cc1nc(Nc2ncccn2)cc(C2CCCN2CC(C)C)n1 (configuration not stated)	-0.75	13.5
Cc1ccc(C)c(C(C(=O)O)N2CCCN(Cc3ccccn3)CC2)c1 (configuration not stated)	-3.28	2.34
Cc1cc(O)c(OCC(=O)/N=c2\[nH]cc(C)s2)cn1	-2.4	-6.58
COc1cccc2c1OCC(CNC(=O)CSc1nc(N)n[nH]1)C2 (configuration not stated)	2.1	6.55
c1cc(-c2cnccn2)cc(-c2ccn(CCN3CCCC3)n2)c1	1.97	-29.3
O=C(NCc1cc[nH]n1)NC1CCCN(c2ncccn2)C1 (configuration not stated)	-4.43	-3.98
COCc1cnc2n1CCN(C(=O)C1=CCCCC1)C2C (configuration not stated)	-0.348	-61.5
COc1ccc(C2CC(=O)Nc3c2nc2n3CCCC2)cc1O (configuration not stated)	-2	-3.52
O=C(c1cccc(S(=O)(=O)NCCCc2ccco2)c1)N1CCOCC1	6.79	-0.897
O=C(c1cccc2cccnc12)N1CCCN(c2cccnn2)CC1	-6.72	3.11
c1cnn(CC2CCCN2c2ncnc3ccsc23)c1 (configuration not stated)	3.64	16.1
CCc1nc(CN2CCN(C(=O)COCc3ccccc3)CC2)no1	-1.88	2.35
O=C(c1ccn(-c2ccccc2Cl)n1)N1CCSCC1	1.45	8.96
N#Cc1cccc(S(=O)(=O)NC2CCN(Cc3ccccc3)C2=O)c1 (configuration not stated)	-1.89	8.07
CCc1c(C)nc2n(c1=O)CC(C(=O)Nc1ccccc1F)CS2 (configuration not stated)	-3.83	-4.39
CN(C)C(=O)Cc1nc(CN2CCn3c(nnc3C3CC3)C2)cs1	-1.22	10.2

Structure (SMILES)	Percent Effect [1] [%]	Percent Effect [2] [%]
CCN(CC)C(=O)c1nnc2ccc(N3CCOCC3)cc2n1	-5.17	-18.6
Cc1n[nH]cc1CNc1ccc2c(c1)CN(C(=O)OC(C)(C)C)CC2	2.29	-13.2
CCN1CCN(CC(C)(O)c2cccc(C(F)(F)F)c2)CC1 (configuration not stated)	3.38	6.41
CCc1ncnc2c1CCN(C(=O)Cc1ccccn1)CC2	-1.97	-18.4
Cc1cnn(CC2CCCCN2C(=O)c2ccc3nnc(C)n3c2)c1 (configuration not stated)	10.3	21.9
COc1cc(C(C)=O)ccc1OCC(=O)N(C)Cc1cnn(C)c1	-4.92	0.928
CC(C)OCCN(Cc1cccc(O)c1)C1CCC(O)CC1 (configuration not stated)	3.29	-13.5
CC(C)COC(C)C(=O)N1CCN(S(C)(=O)=O)CC1 (configuration not stated)	-6.93	-2.13
CC(C(=O)NCc1ccc(-n2cncn2)nc1)n1ccnc1 (configuration not stated)	5.56	19.8
O=C(NCc1ccccc1CN1CCC(O)CC1)Nc1cccnc1	1.28	-12.1
c1cnc2c(c1)cc(C1CCOCC1)n2CCN1CCOCC1	3.26	4.5
CCn1cc(NC(=O)C2CCN(CC(=O)N3CCOCC3)CC2)cn1	-3.23	21.6
Cc1cccc(CN2C[C@@H]3CN(C(=O)c4ccsc4)C[C@@H]3C2=O)c1	2.59	-27.2
O=C(NC1CCC1)[C@@H]1C[C@@H]2CCN(Cc3cccs3)C[C@@H]2O1	-2.46	-16.7
Cc1ccc(C(=O)N2Cc3c(CN4CCCCC4)nn(C)c3C2)cc1C	4.62	-4.53
CN1CCC/C1=N\S(=O)(=O)c1ccc(NC(=O)c2cccs2)cc1	-0.972	-166
Cc1nc(CN2CCCn3c(nc(Cn4ccnc4)cc3=O)C2)cs1	0.435	-3.23
CN(C)C(C(=O)N1CCCC1)c1ccccc1F (configuration not stated)	3.9	-23.9
CCN(C(=O)CN(C)C(c1cccc(F)c1)c1ccccn1)C1CC1 (configuration not stated)	-2.49	8.33
Cc1noc(C(C)C)c1C(=O)N1CCCN(Cc2cscn2)CC1	-4.35	-6.33
O=C(Cc1ccc2c(c1)OCCO2)N1CCCC(n2ccnc2)C1 (configuration not stated)	-4.41	-18.9
CCn1nc(C)c2nc(C(C)C)nc(N3CCCCC3)c21	8.83	-36.2
CSc1nccn1-c1cccc(C(=O)NCc2nnc(C)n2C)c1	4.52	19.7
CSc1ccc(CNC(c2ccccc2)c2nccn2C)cc1 (configuration not stated)	3.61	-1.22
Cc1ccc([C@]2(O)CC[C@H]3CN(Cc4cccc(Cl)c4Cl)C[C@H]32)nc1	7.16	6.78
Cc1occc1C(=O)NCc1ccc(N2CCCC(C(N)=O)C2)cc1 (configuration not stated)	1.75	-14.7

Structure (SMILES)	Percent Effect [1] [%]	Percent Effect [2] [%]
CN1CCOC(CNC(=O)CCCOCCc2ccccc2)C1 (configuration not stated)	-3.72	1.69
Cc1nc(COc2ccc(CNCC3CN(C)CCO3)cc2)cs1 (configuration not stated)	5.51	-13.8
N#Cc1ccc(F)c(CN2CCCC2Cn2cnc3ccccc32)c1 (configuration not stated)	-0.466	31.2
Cc1ncccc1Oc1nccnc1C1CCN(C(C)C)CC1	-4.09	-1.37
CS(=O)(=O)N1CCC(NC(=O)COc2ccc(Cl)c(Cl)c2)CC1	1.23	-20.3
CCN(C)c1ncnc2c1CCN(Cc1csc(C)n1)CC2	-3.19	-3.16
CCS(=O)(=O)CCn1ccc(NC(=O)CCc2cccc(C)c2)n1	2.58	-19.5
COCCN(Cc1ccoc1)C(=O)c1cccnc1SC	1.65	-0.408
CC(NC(=O)CNCCn1cccn1)c1ccc2c(c1)CCCC2 (configuration not stated)	-4.86	-9.4
O=C1NC(c2ccccc2)=N[C@@]12CC[C@@H]1CN(Cc3ccccc3)C[C@@H]12	0.728	-14.6
COc1ccccc1Oc1ncccc1CNC(=O)[C@@H](C)NC(C)=O	0.362	-19.5
CCCc1nc(C)cc(N2CCC3(CCC(=O)N(CCOC)C3)CC2)n1	-4.22	-2.13
Cc1ccc(NC(=O)N2CCOC(C)C2)cc1Cl (configuration not stated)	0.866	1.77
CC(C)c1nc(C2CCCN2CCCc2nc3ccccc3o2)no1 (configuration not stated)	-3.53	17.3
Cc1cnn(CC2CN(CCS(=O)(=O)c3ccccc3)CCO2)c1 (configuration not stated)	-0.24	0.99
O=C(Nc1nc2c(s1)CCC2)c1cccnc1N1CCOCC1	-4.4	-10.3
Cc1ccc(CC(=O)N2CCc3nnc(N(C)C)cc3C2)cn1	0.322	-40.7
O=C(Nc1cccnc1)[C@H]1C[C@@H]2CN(C(=O)NC3CCCC3)C[C@H]1O2	2.61	-2.93
Cc1ccc(CNC(C)c2ccc3[nH]c(=O)[nH]c3c2)s1 (configuration not stated)	1.6	-1.3
CCc1nc(C2CCCN(C(=O)c3cccc4cn[nH]c34)C2)no1 (configuration not stated)	4.75	29.8
Cc1cc(NCc2cc3n(n2)CCCN(C(=O)N(C)C)C3)ncn1	0.54	-3.81
CC(=O)NCCNC(=O)N(C)Cc1ccc2c(c1)OCCO2	-4.52	15.2
Cc1ncsc1CN1CC[C@H]2OCC[C@@]2(C(=O)NC(C)C)C1	2.43	-7.46
